Source: PubChem BioAssay
Inconclusive results are not listed. The source made the active and inactive calls. No cut-off is given here; in the data, nearly all actives have AC50 up to about 26 µM.

Assay: growth inhibition of DIPG glioma cells, dose response, cell-based, SU-DIPG-XVII, MIPE5.0, CellTiter-Glo, qHTS (AID 1347060);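 for AC50: cells exposed to compound for 48 hours before viability readout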
Details: SU-DIPG-XVII viability, CellTiter-Glo ATP luminescence

SMILES	AC50	outcome
O=C(NOCCO)c1cc(CN2OCCCC2=O)c(F)c(F)c1Nc1ccc(I)cc1F	0.332 µM (active)	
CC(C)NC(=O)C1CCC(n2c(NC(=O)c3ccc(F)cc3)nc3ccc(CN4CCC(C(C)(C)O)CC4)cc32)CC1 (stereo not drawn)	9.1 µM (active)	
COc1cccc2c1c(O)c(C(=O)N(C)c1ccc(C(F)(F)F)cc1)c(=O)n2C		inactive
COCCNCc1ccc(-c2cc3nccc(Oc4ccc(NC(=O)C5(C(=O)Nc6ccc(F)cc6)CC5)cc4F)c3s2)nc1	7.42 µM (active)	
CC1Oc2cc(cnc2N)-c2c(nn(C)c2C#N)CN(C)C(=O)c2ccc(F)cc21 (stereo not drawn)	14.8 µM (active)	
CCc1cc(C(N)=O)ccc1-n1nc(C(C)C)c2c(-n3cnc(-c4cnn(C)c4)c3)ccnc21	1.86 µM (active)	
NS(=O)(=O)Oc1ccc2c3c(c(=O)oc2c1)CCCCC3		inactive
CC1=C(c2ccc(O)cc2)[C@H](c2ccc(OCCN3CCCCC3)cc2)Oc2cc(O)ccc21	20.9 µM (active)	
NC(=O)c1cccc2c(NC(CN3CCC3)c3ccc(Cl)c(C(F)(F)F)c3)ncnc12 (stereo not drawn)	11.8 µM (active)	
CCN1C(=O)N2Cc3cc(OC)cc(OC)c3[C@@H](C)C=C2C12CCN(Cc1cc(C)cc(C)c1)CC2	20.9 µM (active)	
CCN1CCN(Cc2ccc(NC(=O)Nc3ccc(Oc4cc(NC)ncn4)cc3)cc2C(F)(F)F)CC1	7.42 µM (active)	
CCCCN(CCCC)C(=O)CN1C[C@H](c2ccc3c(c2)OCO3)[C@@H](C(=O)O)[C@@H]1c1ccc(OC)cc1		inactive
O=C(/C=C\n1cnc(-c2cc(C(F)(F)F)cc(C(F)(F)F)c2)n1)NNc1ccccn1	2.95 µM (active)	
